Screens as filed in PubChem.
FXN GAA850 act = activators of GAA850 frataxin (FXN) promoter | HEK293 lucGAA850 FXN promoter luciferase reporter, 24 h; percent of 10 µM SAHA response | activation, % at 6 µM | hit rate 0.56% among 360,000 | AID 540364;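 active means activation above the average of all compounds screened plus 3 SD, cutoff fixed separately per campaign, cut at about 7.5% in these data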
AHR act = activates the human aryl hydrocarbon receptor | AHR-responsive luciferase reporter cells, luminescence | activation, % at 5 µM | hit rate 2.5% among 320,000 | AID 2796; in the data active means activation above about 47%
Target sequence (P35869 whole entry, looked up): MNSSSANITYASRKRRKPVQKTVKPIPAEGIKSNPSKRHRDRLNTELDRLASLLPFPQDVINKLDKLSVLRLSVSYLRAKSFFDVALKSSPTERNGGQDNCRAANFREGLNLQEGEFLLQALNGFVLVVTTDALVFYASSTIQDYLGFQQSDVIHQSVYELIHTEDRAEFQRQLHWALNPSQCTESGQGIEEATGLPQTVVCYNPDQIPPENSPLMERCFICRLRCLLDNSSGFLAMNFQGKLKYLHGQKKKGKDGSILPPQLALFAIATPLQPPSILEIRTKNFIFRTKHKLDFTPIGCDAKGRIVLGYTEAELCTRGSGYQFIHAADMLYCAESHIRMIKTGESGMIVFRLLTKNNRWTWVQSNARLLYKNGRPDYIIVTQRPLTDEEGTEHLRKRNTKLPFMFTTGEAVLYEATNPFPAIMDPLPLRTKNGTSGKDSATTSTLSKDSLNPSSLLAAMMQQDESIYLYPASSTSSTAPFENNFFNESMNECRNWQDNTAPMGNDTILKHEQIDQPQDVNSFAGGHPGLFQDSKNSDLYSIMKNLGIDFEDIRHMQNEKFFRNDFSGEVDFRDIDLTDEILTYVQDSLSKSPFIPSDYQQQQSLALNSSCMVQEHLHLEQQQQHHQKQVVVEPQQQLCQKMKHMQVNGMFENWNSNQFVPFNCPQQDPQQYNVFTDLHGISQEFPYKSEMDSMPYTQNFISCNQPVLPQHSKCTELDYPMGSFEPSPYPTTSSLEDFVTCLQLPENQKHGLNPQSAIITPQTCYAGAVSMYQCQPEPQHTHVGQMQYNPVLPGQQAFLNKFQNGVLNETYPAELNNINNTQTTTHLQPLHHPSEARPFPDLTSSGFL
HSF1 inh = HSF1 inhibition. NIH3T3-HGL HSE-luciferase, MG132-induced, luminescence 8 h; hits give low values. activity change, negative = inhibition, % at 7.5 µM (by protocol). hit rate 0.77% among 300,000. AID 2098;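 active means more than half of replicate wells show activity change below -50%, luminescence cut by over half; inconclusive means some wells, but at most half, below -50%; inactive means no replicate well below -50%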;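 further: luciferase reports HSF-1 transcriptional activity via heat shock element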
HSF1 activator = increases HSF-1 driven luciferase reporter signal; hit rate 1.7% among 300,000; NIH3T3-HGL HSF-1 luciferase reporter, MG132, 8 h; 100% = twice DMSO control signal; activation, % at 9 µM; AID 504408;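 active means mean replicate activation of at least 50% with a set share of replicates each reaching 50%; inconclusive means only one of those two conditions met; inactive means mean below 50% and too few replicates reaching it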
Hits are given with their value; i = inactive; ? = inconclusive; nt = no result given. This is a sample that favours compounds with a hit; in the whole collection about 4.6% have one here.

SMILES	FXN GAA850 act	AHR act	HSF1 inh	HSF1 activator
Cc1ccc(-n2cc(CN3CCN(Cc4nccn4C)CC3)c(-c3ccc(F)cc3)n2)cc1	i	i	i	55
COc1ccc(COc2ccc3c(C)cc(=O)oc3c2)cc1	i	i	i	i
COc1ccc(CCN2C(=O)CS/C2=N\NC(=O)c2cccs2)cc1OC	i	69	i	i
Cc1cc(C)c(S(=O)(=O)N2CCCCCC2)cc1Br	i	i	i	i
COc1ccccc1NC(=O)CSc1nnc(COc2ccc(Cl)cc2)n1Cc1ccco1	i	i	i	94
COc1cc(/C=N/NS(=O)(=O)c2ccc(C)cc2)ccc1OCc1cccc(C(=O)O)c1	i	i	-64	i
CCC(C(=O)NCc1ccco1)N(C(=O)CNS(=O)(=O)c1ccc(C)cc1)c1ccccc1F (centres undefined)	i	i	i	i
Cc1ccccc1N(C)S(=O)(=O)c1nnc(NC(=O)c2ccccc2F)s1	i	i	i	i
COc1cccc(/C=C/C(=O)c2cccc([N+](=O)[O-])c2)c1	i	i	i	i
CN1CCSc2ccc(C(=O)NCc3ccccc3)cc21	i	62	i	i
COn1c(=O)c(-c2ccc(Cl)cc2)[n+]([O-])c2ccccc21	i	72	i	i
CCc1cc(C(=O)c2ccc(OC)cc2)c(N)s1	i	i	i	59.0
COc1ccc([C@@H]2[C@@H]3C(=O)N(C(C)(C)C)C(=O)[C@@H]3[C@]3(C)C(=O)N(c4cccc(C)c4)C(=O)N23)cc1	i	i	i	i
COc1ccc(N=CC2=C(O)c3ccccc3C2=O)c(OC)c1	i	53.9	-72.8	i
O=C(NCC(=O)N1CCN(c2ccccc2O)CC1)c1ccc(Br)o1	i	i	-52	i
O=C(Nc1ccccc1)Nc1ccc(Br)c(Cl)c1	i	67	i	i
CCOC(=O)c1nnn(CC(=O)N2N=C(c3ccc(Cl)cc3)CC2c2ccccc2)c1C(=O)OCC (centres undefined)	i	i	i	52.4
O=C(CSc1ccccc1)Nc1nccs1	i	i	i	i
O=S(=O)(NCc1cccnc1)c1cccc2nsnc12	i	i	i	i
Cc1ccc(NC(=O)Nc2nnc(-c3ccccc3F)s2)cc1	i	i	i	i
Cc1cnccc1CN(C)Cc1cn(C)nc1-c1ccc(Oc2ccccc2)cc1	i	i	i	i
O=C(N/N=C/c1ccco1)c1cc(-c2ccccc2)nc2ccccc12	i	i	i	i
Cc1cc(Cl)ccc1OCC(=O)Nc1ccncc1	i	i	-59	i
Clc1ccc(SCc2nc3ccccc3[nH]2)cc1	i	i	i	56
Fc1ccc(/C=N/Nc2nc3ccccc3[nH]2)cc1F	i	49	i	95
SMILES	FXN GAA850 act	AHR act	HSF1 inh	HSF1 activator
COc1ccc(-c2cc(C#N)nc(N3CCNCC3)n2)cc1	i	i	i	i
O=C(Nc1ccc2c(c1)CCC2)c1cnc(Cl)c(Cl)c1	i	i	i	58.2
COc1cccc(NC(=O)CNC(=O)Cn2cnc3sc4c(c3c2=O)CCCC4)c1	i	i	i	i
CCOC(=O)C1(Cc2cccc(F)c2)CCN(Cc2nc(CC)[nH]c2C)CC1	i	i	i	i
Cc1cccc(-n2nc(CC#N)c(C#N)c2N)c1	i	i	i	i
CCCC(=O)Nc1cc2c(cc1C(=O)c1ccccc1)OCCO2	i	i	i	i
Cc1ccc(NS(=O)(=O)c2cccc(C(=O)NNC(=O)c3cccn3C)c2)c(C)c1	i	i	i	i
Cc1ccc(NC(=S)NC(=O)C2CCC2)cc1C	i	i	-59	i
CC(C)(C)c1ccc(/C=C/C(=O)Nc2ccncc2)cc1	i	i	i	56
Fc1ccc2[nH]c3c(NCCN4CCOCC4)ncnc3c2c1	i	74.9	i	i
COCCNC(=S)N/N=C(\C)c1cc2ccccc2o1	i	68.2	i	i
CCC1=NN(C(=O)c2ccc(Cl)cc2)C(O)(c2ccccc2)C1 (centres undefined)	i	i	i	i
Oc1ccc(/C=N/Nc2ccccc2)cc1	i	i	i	i
O=C1c2ccccc2C(=O)N1CCCCN(C(=O)c1ccco1)c1ccc(Cl)cc1	i	i	i	i
Cc1ccc(CS(=O)(=O)c2ncc(Cl)c(C(=O)Nc3nnc(C(C)C)s3)n2)cc1	i	i	-71	i
Cc1ccc(Cn2cc(S(=O)(=O)c3ccc(Cl)cc3)c(=O)c3cc(F)ccc32)cc1	i	i	i	79
Cc1cc(C(=O)CCl)c(C)n1CCc1ccccc1	nt	61	i	i
CC1CCCN(S(=O)(=O)c2ccc(NC(=O)Cc3ccc(S(=O)(=O)N4CCOCC4)s3)cc2)C1 (centres undefined)	i	i	i	i
Cc1cccnc1NC(=O)C(C)N1C(=O)c2ccccc2C1=O (centres undefined)	i	65.7	i	i
N#CC(Cc1cccs1)c1nc2ccccc2[nH]1 (centres undefined)	i	nt	nt	nt
COc1ccc(-c2nc(-c3ccc(Br)cc3)no2)c(OC)c1	i	95	i	i
CCOC(=O)C(C(=O)OCC)C(Nc1cccc(Br)c1)c1ccccc1 (centres undefined)	i	i	i	203
Cc1cccc(CS(=O)(=O)c2ncc(Cl)c(C(=O)Nc3nnc(C(C)C)s3)n2)c1	i	i	-73	i
Clc1ccc(OCCSCc2nc3ccccc3[nH]2)cc1	i	i	i	i
COc1cc([N+](=O)[O-])c2nc(C(=O)O)ccc2c1	i	nt	nt	nt
SMILES	FXN GAA850 act	AHR act	HSF1 inh	HSF1 activator
CC1CCCN(C(=S)Nc2ccc(Nc3ccccc3)cc2)C1 (centres undefined)	i	i	i	93
O=c1[nH]c(N/N=C\c2ccc3c(c2)OCO3)nc2ccccc12	i	57	i	?
COc1ccccc1N1CCN(c2ccc(S(=O)(=O)N3CCN(C)CC3)cn2)CC1	i	i	nt	nt
CCOC(=O)C1=C(c2ccccc2)NC(=O)NC1c1cc(Br)c(O)c(OC)c1 (centres undefined)	i	i	i	79
N#C/C(=C\c1cccnc1)c1nc2c(s1)CCCC2	i	i	i	107
Cc1ccccc1COc1ccc(-c2nn[nH]n2)cc1	i	i	i	i
CCOc1ccccc1NC(=O)c1ccccc1-c1nc(-c2ccccc2OC)no1	i	64	nt	nt
CCOc1cc(CNCc2ccccc2)ccc1OCC(=O)NC1CCCCC1	i	nt	i	i
COc1cccc(/C=N/NC(=O)COc2cccc3cccnc23)c1O	i	i	i	i
N#CCSc1nnc(-c2ccc3c(c2)OCO3)o1	i	i	i	i
COc1ccc(NC(=S)Nc2cc(C)cc(C)n2)cc1OC	i	i	i	i
C=CCc1cccc(CNc2nc3ccccc3n2CCC)c1O	i	i	i	149.4
CCSc1nnc(NC(=O)c2nc(S(=O)(=O)Cc3ccc(F)cc3)ncc2Cl)s1	i	i	i	i
Cc1ccc(Cl)cc1NC(=O)C[n+]1ccc(Cc2ccc([N+](=O)[O-])cc2)cc1	i	i	i	65.0
CCOC(=O)c1c(C)n(-c2ccccc2)c2ccc(O)cc12	i	i	i	i
c1cncc(CSc2ccc(-c3ccc4c(c3)OCO4)nn2)c1	i	95	i	?
Nc1nc(CSc2n[nH]c(-c3ccccc3)n2)nc(Nc2ccccc2)n1	i	i	i	i
Fc1ccc(NC(=S)Nc2ccc(Cl)cc2Cl)cc1	nt	i	i	i
COc1ccc(NC(=O)Nc2ccc(O)c3ccccc23)cc1	nt	75	i	i
O=C(CN1CCN(S(=O)(=O)c2ccc(Cl)cc2)CC1)Nc1ccc2c(c1)CCC2	i	i	i	i
